Percent Effect data for eight molecules are collected here from ChEMBL document CHEMBL3988442, “University of Dundee, Small-Polar-MMV Screening Library” (2021).

For some of these results: Results with a measured potency or affinity are listed apart.

Common to all, as to design: scale not given: direction of the effect not stated beside the values
The target in assay [1] is Protein translocase subunit SecA (Escherichia coli (strain K12)) (UniProt P10408). The assay can be described thus: Assay to Identify E. coli SecA ATPase Inhibitors. It is filed as functional. Particulars: 30 µM.
Assay [2] addresses T1, Ubiquitin-activating enzyme e1, putative (Leishmania donovani (strain BPK282A1)) (UniProt E9BSI1).
T1 sequence (whole entry): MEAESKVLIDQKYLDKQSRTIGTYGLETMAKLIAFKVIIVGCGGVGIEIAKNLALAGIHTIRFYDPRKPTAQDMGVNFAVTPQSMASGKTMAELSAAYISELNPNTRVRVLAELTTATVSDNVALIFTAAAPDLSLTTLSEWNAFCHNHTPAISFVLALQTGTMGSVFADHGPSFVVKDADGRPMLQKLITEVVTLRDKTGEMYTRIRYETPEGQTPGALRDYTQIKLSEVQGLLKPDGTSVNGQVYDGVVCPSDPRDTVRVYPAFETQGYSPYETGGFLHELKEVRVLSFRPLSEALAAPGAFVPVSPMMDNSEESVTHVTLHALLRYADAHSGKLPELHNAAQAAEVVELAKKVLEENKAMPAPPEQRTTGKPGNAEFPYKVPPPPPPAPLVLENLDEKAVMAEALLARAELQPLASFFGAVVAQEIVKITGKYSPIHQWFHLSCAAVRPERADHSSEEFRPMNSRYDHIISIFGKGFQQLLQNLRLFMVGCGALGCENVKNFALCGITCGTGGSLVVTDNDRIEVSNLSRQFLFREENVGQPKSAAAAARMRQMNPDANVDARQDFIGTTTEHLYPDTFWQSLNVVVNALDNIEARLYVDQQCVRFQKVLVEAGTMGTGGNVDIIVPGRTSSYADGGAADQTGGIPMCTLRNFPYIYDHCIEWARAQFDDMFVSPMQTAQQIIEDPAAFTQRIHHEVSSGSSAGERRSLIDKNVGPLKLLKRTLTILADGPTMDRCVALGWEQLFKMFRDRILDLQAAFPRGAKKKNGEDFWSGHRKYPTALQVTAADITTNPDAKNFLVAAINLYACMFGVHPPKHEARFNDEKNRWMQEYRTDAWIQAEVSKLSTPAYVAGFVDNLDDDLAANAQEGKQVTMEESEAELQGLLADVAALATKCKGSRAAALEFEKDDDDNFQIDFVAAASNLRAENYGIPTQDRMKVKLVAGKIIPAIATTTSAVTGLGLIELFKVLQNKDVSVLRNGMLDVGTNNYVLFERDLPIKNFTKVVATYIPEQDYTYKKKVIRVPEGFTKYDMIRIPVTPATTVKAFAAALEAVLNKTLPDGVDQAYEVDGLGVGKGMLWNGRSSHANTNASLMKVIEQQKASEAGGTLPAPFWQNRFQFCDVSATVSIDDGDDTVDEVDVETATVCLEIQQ
The assay can be described thus: Leishmania donovani Ubiquitin Activating Enzyme (LdE1). The assay is classed as functional. Particulars: 30 µM.

For assay [3], the target named is AMP-activated protein kinase, AMPK (Homo sapiens) (UniProt P54646+O43741+P54619+Q9UGJ0+Q9Y478+Q13131+Q9UGI9). Kind of assay: AMP-dependent Kinase enzyme assay. An in vitro enzyme assay that detects ADP turnover that is directly proportional to AMPK activity. This uses naive AMPK that is activated during the assay with MK-8722. It is filed as functional. Particulars: 30 µM.

Assay [4] concerns the target Sialic acid-binding Ig-like lectin 9 (Homo sapiens) (UniProt Q9Y336). The assay can be described thus: Hs-Siglec9 ALPHAscreen SOP 20170721. The note with it: 10 µM. Background: Alpha assays give light when donor and acceptor beads are brought close together.
For assay [5], the system named is Trypanosoma cruzi. The assay can be described thus: Trypanosoma cruzi phosphomannomutase and mannose-1-phosphate guanylyltransferase assay. It is filed as functional. Particulars: 10 µM.
Assay [6] concerns the target T2, Arginase-2, mitochondrial (Homo sapiens) (UniProt P78540).
T2 sequence (whole entry): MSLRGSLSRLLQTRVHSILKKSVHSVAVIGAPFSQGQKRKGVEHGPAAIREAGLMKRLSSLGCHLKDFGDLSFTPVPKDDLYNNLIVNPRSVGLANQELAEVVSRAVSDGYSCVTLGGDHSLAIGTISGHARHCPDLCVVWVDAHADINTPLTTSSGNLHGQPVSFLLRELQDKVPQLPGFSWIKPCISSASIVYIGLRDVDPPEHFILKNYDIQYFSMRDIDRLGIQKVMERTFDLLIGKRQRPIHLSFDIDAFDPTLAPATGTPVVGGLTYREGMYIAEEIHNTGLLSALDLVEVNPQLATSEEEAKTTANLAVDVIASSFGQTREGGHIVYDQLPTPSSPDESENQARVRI
The assay can be described thus: in vitro enzyme assay to detect the production of urea directly proportional to the activity of Arginase II. Also: in the data most compounds retested in dose-response had high values. The assay is classed as functional. The note with it: 33.3 µM.

Assay [7] has as its target T3, Proteasome subunit beta (Trypanosoma cruzi) (UniProt O96673).
T3 sequence (whole entry): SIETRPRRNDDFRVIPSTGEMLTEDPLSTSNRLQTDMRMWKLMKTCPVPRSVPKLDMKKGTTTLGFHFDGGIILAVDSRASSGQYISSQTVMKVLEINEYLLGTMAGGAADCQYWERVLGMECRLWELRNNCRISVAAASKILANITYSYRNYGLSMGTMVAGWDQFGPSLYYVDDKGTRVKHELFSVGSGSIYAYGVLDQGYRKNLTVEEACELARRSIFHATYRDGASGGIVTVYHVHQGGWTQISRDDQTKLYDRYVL
The assay can be described thus: Trypanosoma cruzi proteasome chymotrypsin-like activity (TcProtChymo) assay. Also: in the data most compounds retested in dose-response had high values. It is filed as functional. Particulars: 9.37 µM.

The species named for assay [8] is Homo sapiens. Kind of assay: To identify inhibition of the IFN signalling (Jak-Stat) pathway via expression of an eGFP reporter gene under the control of an IFN-stimulated response element (ISRE) containing MxA promoter. It is filed as functional. Particulars: 30 µM. (In general: In a reporter assay the amount or activity of a reporter protein is the signal.)
The target of assay [9] is T4, Tyrosyl-tRNA synthetase, putative (Trypanosoma cruzi (strain CL Brener)) (UniProt Q4DSP6).
T4 sequence (whole entry): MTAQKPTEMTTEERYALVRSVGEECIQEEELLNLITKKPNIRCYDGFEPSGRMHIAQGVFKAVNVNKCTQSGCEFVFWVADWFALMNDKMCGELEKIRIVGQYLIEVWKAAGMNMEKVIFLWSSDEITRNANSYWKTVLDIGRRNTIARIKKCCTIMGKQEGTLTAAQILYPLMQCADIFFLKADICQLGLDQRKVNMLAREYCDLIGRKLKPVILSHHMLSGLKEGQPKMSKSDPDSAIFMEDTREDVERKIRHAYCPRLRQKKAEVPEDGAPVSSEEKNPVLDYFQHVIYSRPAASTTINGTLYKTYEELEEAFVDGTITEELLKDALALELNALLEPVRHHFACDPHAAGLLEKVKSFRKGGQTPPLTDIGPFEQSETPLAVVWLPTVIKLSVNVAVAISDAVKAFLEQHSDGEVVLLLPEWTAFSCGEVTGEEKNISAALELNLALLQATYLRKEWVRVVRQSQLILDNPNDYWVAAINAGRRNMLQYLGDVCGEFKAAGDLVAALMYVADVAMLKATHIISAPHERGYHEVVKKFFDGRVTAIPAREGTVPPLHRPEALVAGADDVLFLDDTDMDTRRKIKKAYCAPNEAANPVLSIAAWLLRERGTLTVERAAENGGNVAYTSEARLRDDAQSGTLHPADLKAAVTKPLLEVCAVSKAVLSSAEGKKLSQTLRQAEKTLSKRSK
The assay can be described thus: Trypanosoma cruzi tyrosyl tRNA synthetase (TcYRS) _High Tyrosine SOP. Also: in the data most compounds retested in dose-response had high values. The assay is classed as functional. Particulars: 30 µM.

Assay [10] addresses T4, Tyrosyl-tRNA synthetase, putative (Trypanosoma cruzi (strain CL Brener)). Kind of assay: Trypanosoma cruzi tyrosyl tRNA synthetase (TcYRS) SOP. The assay is classed as functional. The note with it: 30 µM.
Assay [11] addresses Chromo domain-containing protein 1 (Saccharomyces cerevisiae (strain ATCC 204508 / S288c) (Baker's yeast)) (UniProt P32657). The assay can be described thus: ScCHD-1 Enzyme Inhibition Assay. Also: in the data most compounds retested in dose-response had high values. The assay is classed as functional. Particulars: 30 µM.

Sialic acid-binding Ig-like lectin 9 (Homo sapiens), sequence (Q9Y336 whole entry): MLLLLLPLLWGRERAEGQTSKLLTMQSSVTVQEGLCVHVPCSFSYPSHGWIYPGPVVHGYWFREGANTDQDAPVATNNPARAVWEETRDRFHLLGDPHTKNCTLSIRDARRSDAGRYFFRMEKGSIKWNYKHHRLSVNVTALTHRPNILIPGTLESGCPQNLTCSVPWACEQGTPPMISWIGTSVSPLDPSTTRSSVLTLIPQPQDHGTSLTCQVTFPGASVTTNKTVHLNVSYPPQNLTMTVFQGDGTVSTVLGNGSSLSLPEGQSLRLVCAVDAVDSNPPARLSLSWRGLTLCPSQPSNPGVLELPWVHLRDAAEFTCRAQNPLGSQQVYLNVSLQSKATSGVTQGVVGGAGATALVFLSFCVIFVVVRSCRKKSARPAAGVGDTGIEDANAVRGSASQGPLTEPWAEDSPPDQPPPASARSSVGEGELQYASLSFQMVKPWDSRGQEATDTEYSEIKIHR
Protein translocase subunit SecA (Escherichia coli (strain K12)), sequence (P10408 whole entry): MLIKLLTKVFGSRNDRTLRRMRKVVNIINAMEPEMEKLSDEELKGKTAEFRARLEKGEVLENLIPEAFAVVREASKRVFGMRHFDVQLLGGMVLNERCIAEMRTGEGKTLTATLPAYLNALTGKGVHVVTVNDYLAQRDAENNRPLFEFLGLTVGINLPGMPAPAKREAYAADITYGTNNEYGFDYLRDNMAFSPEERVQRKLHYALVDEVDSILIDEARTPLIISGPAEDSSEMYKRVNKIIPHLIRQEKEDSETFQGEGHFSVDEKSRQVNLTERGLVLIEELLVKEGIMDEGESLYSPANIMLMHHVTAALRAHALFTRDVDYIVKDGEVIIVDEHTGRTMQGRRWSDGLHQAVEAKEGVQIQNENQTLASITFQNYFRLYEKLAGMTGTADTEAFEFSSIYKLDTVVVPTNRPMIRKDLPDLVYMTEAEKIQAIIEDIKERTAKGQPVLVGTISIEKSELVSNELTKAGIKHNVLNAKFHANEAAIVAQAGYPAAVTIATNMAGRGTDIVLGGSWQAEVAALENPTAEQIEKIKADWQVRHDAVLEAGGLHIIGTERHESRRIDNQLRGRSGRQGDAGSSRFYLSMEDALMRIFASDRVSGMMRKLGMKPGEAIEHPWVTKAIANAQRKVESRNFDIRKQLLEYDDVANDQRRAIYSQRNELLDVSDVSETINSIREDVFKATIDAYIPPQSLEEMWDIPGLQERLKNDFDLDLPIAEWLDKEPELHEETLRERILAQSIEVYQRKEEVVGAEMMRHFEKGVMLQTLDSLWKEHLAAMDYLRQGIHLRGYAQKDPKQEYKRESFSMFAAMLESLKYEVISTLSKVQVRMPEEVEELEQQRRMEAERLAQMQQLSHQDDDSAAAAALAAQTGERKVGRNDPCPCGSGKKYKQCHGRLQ
Chromo domain-containing protein 1 (Saccharomyces cerevisiae (strain ATCC 204508 / S288c) (Baker's yeast)), sequence (P32657 whole entry, the tested form may be a part): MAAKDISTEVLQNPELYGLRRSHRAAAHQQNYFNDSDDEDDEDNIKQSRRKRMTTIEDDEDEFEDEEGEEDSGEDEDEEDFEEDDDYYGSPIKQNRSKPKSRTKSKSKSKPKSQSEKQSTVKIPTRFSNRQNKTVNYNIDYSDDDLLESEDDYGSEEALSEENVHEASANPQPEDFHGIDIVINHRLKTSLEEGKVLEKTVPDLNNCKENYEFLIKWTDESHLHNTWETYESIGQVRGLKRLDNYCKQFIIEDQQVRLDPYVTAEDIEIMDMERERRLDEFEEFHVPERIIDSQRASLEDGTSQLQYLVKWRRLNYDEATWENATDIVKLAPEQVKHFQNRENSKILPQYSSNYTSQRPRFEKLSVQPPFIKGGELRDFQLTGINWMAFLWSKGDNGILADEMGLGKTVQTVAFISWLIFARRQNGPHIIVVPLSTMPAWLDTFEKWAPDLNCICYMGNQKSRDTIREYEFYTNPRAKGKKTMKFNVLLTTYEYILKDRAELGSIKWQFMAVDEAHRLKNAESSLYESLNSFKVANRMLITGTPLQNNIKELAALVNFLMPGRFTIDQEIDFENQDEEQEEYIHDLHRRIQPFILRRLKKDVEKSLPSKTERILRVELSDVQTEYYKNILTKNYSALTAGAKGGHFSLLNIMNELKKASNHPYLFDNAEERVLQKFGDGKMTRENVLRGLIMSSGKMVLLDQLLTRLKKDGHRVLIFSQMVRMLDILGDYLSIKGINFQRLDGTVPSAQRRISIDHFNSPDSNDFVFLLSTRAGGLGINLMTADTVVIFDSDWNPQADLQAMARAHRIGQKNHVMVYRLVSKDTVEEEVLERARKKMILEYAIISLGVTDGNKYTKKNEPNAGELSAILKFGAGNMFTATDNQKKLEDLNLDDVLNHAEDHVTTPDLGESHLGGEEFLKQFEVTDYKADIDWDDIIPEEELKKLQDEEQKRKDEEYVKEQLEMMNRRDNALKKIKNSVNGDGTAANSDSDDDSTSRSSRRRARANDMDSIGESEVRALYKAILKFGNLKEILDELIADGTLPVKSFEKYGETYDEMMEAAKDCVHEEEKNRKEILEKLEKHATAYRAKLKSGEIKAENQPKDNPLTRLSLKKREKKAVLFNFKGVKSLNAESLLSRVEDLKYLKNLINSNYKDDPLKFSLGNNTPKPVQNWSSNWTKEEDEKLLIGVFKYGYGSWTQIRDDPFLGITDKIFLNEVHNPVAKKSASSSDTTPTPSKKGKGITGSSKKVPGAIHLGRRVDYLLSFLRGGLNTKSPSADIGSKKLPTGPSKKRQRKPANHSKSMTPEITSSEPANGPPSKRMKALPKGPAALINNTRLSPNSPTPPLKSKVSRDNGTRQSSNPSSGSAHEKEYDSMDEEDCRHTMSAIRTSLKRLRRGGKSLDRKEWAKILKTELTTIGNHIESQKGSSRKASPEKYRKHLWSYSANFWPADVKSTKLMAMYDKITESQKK

In the case of `Cc1ccc(NC2CCN(C(=O)c3cccc(F)c3F)CC2)nn1`, the Percent Effect in assay [1] is 0.567%; in assay [2] it was -6.33%; in assay [3], 2.51%; in [4], 4.94%; in [5], 0.308%; in [6], -0.645%. In addition, the Percent Effect in [7] was 1.54%; in assay [8], 10.2%; in [9], 4.17%; in assay [10], 5.06%; in assay [11], -24.5%.
On to `O=c1ccc2c(n1CCN1CCCC1)CCN(Cc1ccoc1)CC2`, for which the Percent Effect in [1] was -1.68%; in [2], 8.22%; in assay [3], -4.13%; in assay [4], 13.3%; in assay [5], 7.94%; in [6], -9.58%. In addition, the Percent Effect was 10.7% in assay [7]; 19.6% in assay [8]; 8.33% in [9]; 13.6% in [10]; -2.06% in assay [11].
As to `O=C(c1ccc2c(c1)OCO2)N1CCCC(n2cccn2)C1` (stereo not drawn), the Percent Effect in assay [1] is -1.59%; in [2], 10.8%; in [3], -7.46%; in assay [4], -3.52%; in [5], 7.64%; in assay [6], -4.01%. Besides, the Percent Effect in assay [7] is 3.24%; in [8] it was 27.9%; in assay [9] it was 8.37%; in assay [10], 11.1%; in assay [11], -7.12%.
For the molecule `O=C(NCC1CC1)Nc1cnc2cc(Cl)ccc2c1O`, the Percent Effect in assay [1] was -4.33%; in [2], 12.2%; in assay [3], 4.52%; in assay [4], -10.8%; in assay [5] it was -2.57%; in assay [6], -1.62%. Further, the Percent Effect in [7] was 8.89%; in [8] it was 8.61%; in assay [9] it was -1.07%; in assay [10], -1.3%; in [11] it was -6.64%.
In the case of `Cc1cccc(CN2CCC3(CCCN(C(=O)NC4CC4)C3)C2=O)n1` (stereo not drawn), the Percent Effect in [1] was -0.773%; in assay [2], 10.4%; in [3], -9.14%; in assay [4], -16.1%; in assay [5] it was -7.99%; in assay [6], 5.81%. Also, the Percent Effect in [7] was 6.79%; in assay [8], 11.4%; in [9], 1.06%; in [10] it was 1.28%; in [11], -9.83%.
Take `O=C(NCC1CCOCC1)[C@H]1C[C@@H]2CCN(Cc3ccncc3)C[C@@H]2O1`: the Percent Effect in assay [1] was -1.48%; in [2] it was -2.67%; in assay [3], -3.45%; in [4], 1.78%; in [5], 3.28%; in [6] it was -1.25%. In addition, the Percent Effect was 14% in assay [7]; -16.5% in assay [8]; 1.04% in assay [9]; 7.5% in [10]; -5.98% in assay [11].
In the case of `CN(C)Cc1nnc(C2CCN(C(=O)CCc3cccs3)CC2)n1C`, the Percent Effect in [1] was -3.21%; in [2] it was 13.5%; in assay [3], -7.22%; in assay [4] it was 25.4%; in assay [5] it was 4.83%; in [6] it was 1.43%. Moreover, the Percent Effect turned out to be 12.1% in assay [7]; 5.64% in assay [8]; 6.88% in assay [9]; 14.6% in [10]; 72.9% in assay [11].
Turning to `CC(=O)Nc1nc(C2CCN(CC(N)=O)CC2)cs1`, the Percent Effect in assay [1] is -1.36%; in assay [2], -6.76%; in assay [3], 6.42%; in assay [4], 5.54%; in assay [5], -4.35%; in assay [6], 3.48%. Besides, the Percent Effect in assay [7] is -3.9%; in assay [8] it was 5.69%; in assay [9] it was 0%; in assay [10], -3.9%; in assay [11], 11%.
